# Laboratory results taken from PubChem BioAssay AID2551 (National Center for Advancing Translational Sciences (NCATS), 2010).
# In all, about 310,000 compounds went through this assay and about 17,000 (5.5%) were called active. Inconclusive results (about 11%) are left out. The call rests on the fitted dose curve; in most records, active means well fitted inhibition curve with a large enough effect; inconclusive means small, poorly fitted or top-dose-only effect, or effect the other way; inactive means no such curve, though single readings can be large or run the other way. The sample as a whole holds a higher share of actives than the screen did. Where a SMILES comes first, the peptide text is derived from it. [ ]: non-standard residue; d: D form. The star is where a group is joined. ξ: configuration not given here. Cbz = O=C(OCc1ccccc1)*; ξL = CC(C)CC(N)C(=O)O; ξP = O=C(O)C1CCCN1
# Target: Nuclear receptor ROR-gamma (Mus musculus) (UniProt P51450)
# Assay: qHTS for inhibitors of ROR gamma transcriptional activity; further: nearly all actives have a fitted effect of over 60% in size
# Conditions: Drosophila S2 Gal4-RORgamma UAS-luciferase reporter, 20 h; series mostly up to 53.6 µM; activity change, negative = inhibition: at the top concentration
# Method in brief: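 Stable Schneider cell line, Gal4 DNA-binding domain fused to ROR gamma, UAS-luciferase. Cmpd 1 hr RT → CuSO4 700 uM final → 20 hr RT → luciferase reagent 10 min → luminescence.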
# On the % scale 0 is the no-effect control and ±100 the full control effect; potency means the concentration at half of the fitted maximal effect.
# Nuclear receptor ROR-gamma (Mus musculus), sequence (P51450 whole entry, looked up): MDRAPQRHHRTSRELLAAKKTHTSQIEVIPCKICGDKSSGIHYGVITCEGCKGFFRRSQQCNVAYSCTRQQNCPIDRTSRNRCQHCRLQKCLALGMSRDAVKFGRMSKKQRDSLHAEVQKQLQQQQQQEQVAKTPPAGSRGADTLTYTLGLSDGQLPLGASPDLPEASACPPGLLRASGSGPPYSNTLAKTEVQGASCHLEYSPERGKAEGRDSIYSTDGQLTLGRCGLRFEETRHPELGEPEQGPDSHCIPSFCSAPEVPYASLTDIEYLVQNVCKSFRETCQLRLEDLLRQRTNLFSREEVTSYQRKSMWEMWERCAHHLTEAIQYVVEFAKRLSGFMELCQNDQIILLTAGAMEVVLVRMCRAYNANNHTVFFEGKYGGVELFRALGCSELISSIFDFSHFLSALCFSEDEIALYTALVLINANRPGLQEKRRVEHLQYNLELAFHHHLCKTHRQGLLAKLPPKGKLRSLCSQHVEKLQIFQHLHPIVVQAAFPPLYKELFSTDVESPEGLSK
SMILES,"activity change, negative = inhibition",Potency
Cc1[nH]c2ccccc2c1CCN(Cc1cccs1)C(=S)NC(C)(C)C,3.01% (inactive),
CCN(CC)S(=O)(=O)c1ccc(N2CCOCC2)c(NC(=O)C2CSC3(C)CCC(=O)N23)c1 (stereo not drawn),-10.9% (inactive),
CC(=O)c1ccc(S(=O)(=O)N2CCN(C(=O)/C=C/c3ccc4ccccc4n3)CC2)cc1,16.1% (inactive),
Cc1ccc(C(=O)N(CC(=O)NC2CCCC2)c2ccc(F)cc2)s1,-5.56% (inactive),
O=C(NCCc1c[nH]c2ccccc12)C1CCN(Cc2ccc(Br)cc2)CC1,65.5% (inactive),
CCCCNC(=O)C1CCC(=O)N1CCc1ccccc1 (stereo not drawn),-0.936% (inactive),
COc1cc2ccccc2cc1C(=O)N(CCN(C)C)c1nc2c(F)cccc2s1,-22.6% (inactive),
S=C(NCCc1ccccc1)NCc1ccccc1Cl,,7.94 µM (active)
O=C(Nc1ccccc1Cl)Nn1cnnc1,-16.9% (inactive),
Cc1ccc2c(c1)c1ncn(Cc3ccc(F)cc3)c(=O)c1n2C,-40.6% (inactive),
C=C(C)COc1ccc(-c2n[nH]c(C)c2-c2ccccc2)c(O)c1,,7.08 µM (active)
CCCCn1c(N)c(N(CCOC)C(=O)c2oc3ccc(OC)cc3c2C)c(=O)[nH]c1=O,-16.9% (inactive),
CCOc1ccc2nc(NC(=O)CSc3nc4c(c(=O)n(C)c(=O)n4C)n3CC)sc2c1,8.92% (inactive),
CCOc1ccc(OCc2ccc(C(=O)N(C)c3ccccc3)o2)cc1,41.7% (inactive),
O=C1CCNCCN1[C@H](CO)Cc1ccccc1,-13.7% (inactive),
NS(=O)(=O)c1ccc(NC(=S)N2CCCC2)cc1,-8.65% (inactive),
CS(=O)(=O)c1sc(C(=O)NC(=S)Nc2ccc(OC(F)(F)F)cc2)c2c1C=CCC2,,7.08 µM (active)
COC(=O)CSc1nnc(NC(=O)CCc2ccccc2)s1,-29.2% (inactive),
COC1=C(N2CCOCC2)C(=O)c2ccccc2C1=O,4.55% (inactive),
CCCC(=O)N1CCC(CCC(=O)NC2CC2)CC1,-12.6% (inactive),
O=C1OC2(CCCCC2)CC2=C1C1O[C@](c3ccsc3)(Cc3ccccc31)O2,-3.37% [at 10 µM] (inactive),
COc1ccc(C2=NN(C(C)=O)C(c3ccccc3)C2)cc1 (stereo not drawn),7.98% (inactive),
O=C(CO/N=C/c1ccccc1O)NNC(=O)c1ccccc1Cl,,20 µM (active)
O=C(Nc1ccccc1F)c1ccccc1-c1ccccc1,-8.17% (inactive),
CC(C)(C)c1nnc(N/N=C/c2ccc(O)cc2)n(N)c1=O,,1.26 µM (active)
COc1ccc(OC)c(-n2c(-c3ccn[nH]3)n[nH]c2=S)c1,-4.51% (inactive),

SMILES,"activity change, negative = inhibition",Potency
COc1cc(NC(=O)CCS(=O)(=O)c2ccc3c(c2)oc(=O)n3C)cc(OC)c1,10.4% (inactive),
Cc1ccc(C2CCN(C(=S)Nc3cccc(Cl)c3)C2)cc1 (stereo not drawn),,10 µM (active)
O=C(Nc1nn(Cc2ccccc2F)cc1Br)c1cccs1,40.4% (inactive),
CC1=NN(C(=O)Cc2ccc(C)cc2)C(O)(c2cccnc2)C1 (stereo not drawn),,8.91 µM (active)
Cn1c(=O)c(=O)n(C)c2cc(S(=O)(=O)CCC(=O)N3CCCCC3)ccc21,-3.07% (inactive),
COc1ccc(-c2noc(CCCC(=O)NC3CCCC3)n2)cc1OC,-9.96% (inactive),
CNC(=S)N/N=C/c1cn(Cc2ccc(C)cc2)c2ccccc12,31.1% (inactive),
N#Cc1c(N2CCCCC2)nc(N)c2c(N)nc(SCC(=O)O)cc12,,3.98 µM (active)
Cc1cccc(-c2nnc(SCC(=O)O)n2Cc2ccccc2)c1,4.58% (inactive),
O=C(c1cc2cc(Br)cc(Br)c2oc1=O)N1CCOCC1,-31.5% (inactive),
COC(=O)N(NC(=O)C(O)(C(C)C)C(C)C)c1ccccc1,14.2% (inactive),
O=S(=O)(c1cc(Cl)ccc1Cl)N1CCN(Cc2ccco2)CC1,19.3% (inactive),
CC1CN(CC(=O)NC(C)c2ccccc2)CC(C)O1 (stereo not drawn),-6.55% (inactive),
COC(=O)c1sc(=S)n(-c2ccc(Cl)cc2)c1C,2.4% (inactive),
Cn1c(CNC(=O)C(C)(C)C)nc2ccccc21,20.1% [at 0.365 µM] (inactive),
O=c1oc(/C=C/c2ccccc2)nc2ccccc12,0.954% (inactive),
Cc1cccc(NC(=O)c2nc(S(=O)(=O)Cc3ccccc3)ncc2Cl)c1,,7.08 µM (active)
CC(C)[C@@H](C(=O)O)N(Cc1cccc(CN([C@H](C(=O)O)C(C)C)S(C)(=O)=O)c1)S(C)(=O)=O,0.567% (inactive),
CCOC(=O)CSc1nnc(CNc2nc(-c3ccccc3)cs2)n1C,6.34% (inactive),
COc1ccc(NC(=O)COc2ccc(C(=O)c3ccc(F)cc3)cc2)cc1S(N)(=O)=O,1.06% (inactive),
C/C(CC(=O)Nc1ccc(C)cc1C)=N\NC(=O)C(C)C,-36.6% (inactive),
COC(=O)c1ccc(Nc2ncnc3sccc23)cc1,38.8% (inactive),
COc1cc(NC(=O)CSc2ccc(-c3cccnc3)nn2)cc(OC)c1,13.3% (inactive),
Cc1cccc(NC(=S)NCCc2ccc(Cl)cc2)c1C,,5.62 µM (active)
Cc1cc2occ(CC(=O)NNC(=O)c3ccccc3F)c2cc1C,18.8% (inactive),
Cc1ccc2[nH]c(C)c(CCNC(=O)NC3CCCCC3)c2c1,25.9% (inactive),

SMILES,"activity change, negative = inhibition",Potency
COc1ccc(C(=O)O)cc1S(=O)(=O)NCc1cccnc1,33.5% (inactive),
COc1ccccc1CNC(=O)[C@@H]1CCCN1C(=O)[C@@H]1Cc2ccccc2CN1C(=O)OC(C)(C)C,33.9% (inactive),
CCCc1nc2sc3c(c2c(=O)n1NC(=O)CCCl)CCCC3,-38.1% (inactive),
CC(C)OC(=O)c1ccc(COc2ccc3ccc(=O)oc3c2)o1,3.55% (inactive),
COc1ccc(C(=O)/C=C/Nc2ccccn2)cc1,,3.55 µM (active)
Cc1cc(=O)[nH]c(N/N=C/c2ccc3c(c2)OCCO3)n1,-29.2% (inactive),
O=S(=O)(c1ccccc1)c1nc(Cc2ccccc2)oc1N1CCOCC1,-3.36% (inactive),
O=C(NNC(=S)Nc1ccccc1)c1cccc(S(=O)(=O)N2CCOCC2)c1,-23.5% (inactive),
COc1cc(Br)c(-c2sc(Nc3ccccc3)n[n+]2-c2ccccc2)cc1OC,,11.2 µM (active)
O=Cc1cn(Cc2ccccc2)nc1-c1cccnc1,31.5% (inactive),
O=C(CNC(=O)OCc1ccccc1)NC1CCCCNC1=O (stereo not drawn),-1.73% (inactive),
O=C(CCN1c2ccccc2Sc2ccccc21)Nc1ccccc1,29.4% (inactive),
O=C(NNC(=O)c1ccco1)Nc1ccccc1,6.3% (inactive),
CCc1nc(Nc2ccc(NC(C)=O)cc2)c2oc3ccccc3c2n1,3.42% (inactive),
COc1ccc2c(c1)SC(C)CC2=O (stereo not drawn),-11.9% (inactive),
Cc1ccc(CNC(=O)C2CCCN2S(=O)(=O)c2ccc3c(c2)C(C)(C)C(=O)N3C)cc1 (stereo not drawn),-3.5% (inactive),
c1ccc2cc3c(NCCN4CCOCC4)ccnc3cc2c1,,11.2 µM (active)
CN(C)c1ccc(S(=O)(=O)NCC(=O)NCC2CCCCC2)cc1[N+](=O)[O-],-1.36% (inactive),
O=C(NCc1ccccn1)Nc1ccc(F)cc1,9% (inactive),
CCOc1ccc(NC(=O)c2ccc(NC(=O)C3CCCO3)cc2)cc1 (stereo not drawn),-12.3% (inactive),
Cc1ccc(Nc2ccccc2N)cc1,,11.2 µM (active)
COc1ccc(OC)c(CCNC(=O)c2nn(C)c3c2CS(=O)(=O)c2ccccc2-3)c1,-1.03% (inactive),
COc1ccc(C)cc1Nc1nc(-c2c(C)[nH]c3ccccc23)cs1,-10.8% (inactive),
O=C(CCC(=O)c1cccs1)NC1CCCCCC1,9.7% (inactive),
CC(C)C[C@H]1CN=C(Nc2ccccc2)N1CC1CCCCC1,-2% (inactive),
CC(C)n1c(C(O)c2ccccc2)nc2ccccc21 (stereo not drawn),-20.2% (inactive),

SMILES,"activity change, negative = inhibition",Potency
COc1ccc(OC)c(C(=O)CSc2nnc(-c3cccs3)o2)c1,,7.08 µM (active)
C=CCn1c(COc2ccccc2C)nnc1SCC(=O)O,-3.71% (inactive),
O=C(CN1C(=O)C2C3CCC(C3)C2C1=O)Oc1ccc2ccccc2c1 (stereo not drawn),-7.76% (inactive),
COc1ccc(CCNC(=O)CSCc2ccc(Br)cc2)cc1OC,38.4% (inactive),
Cc1ccc(NC(=O)Cn2nc(C)c3ccccc3c2=O)c(C)c1,16.6% (inactive),
O=C(NCc1ccccc1)c1onc(CSc2nc3ccccc3[nH]2)c1C(=O)NCc1ccccc1,7.32% (inactive),
COc1ccc(C(=O)O/N=C(\N)Cc2ccc(Cl)cc2Cl)cc1OC,,15.8 µM (active)
COc1ccccc1-n1c(-c2cc(-c3ccco3)[nH]n2)n[nH]c1=S,-40.9% (inactive),
Cc1nn2c(NCCN(C)C)c3c(nc2c1-c1ccccc1)CCC3,,0.141 µM (active)
Cc1cc(C)cc(NC(=S)NCCc2c[nH]c3ccccc23)c1,,7.08 µM (active)
Cc1ccc(Nc2nc(N)nc(CSc3nnc(C)s3)n2)cc1,21.9% (inactive),
O=C(N/N=C/c1ccc([N+](=O)[O-])o1)c1cn(-c2ccccc2)nc1-c1ccc(F)cc1,-38.7% (inactive),
CCOC(=O)CCNC(=O)N1CCCC(C(=O)c2ccccc2SC)C1 (stereo not drawn),25.3% (inactive),
CC(C)c1ccc(S(=O)(=O)N2CCN(C(=O)c3ccc(N4CCCC4)c([N+](=O)[O-])c3)CC2)cc1,-24.3% (inactive),
O=C(c1ccccc1)N1N=C(c2ccccc2O)CC1c1ccc(Br)cc1 (stereo not drawn),1.01% (inactive),
COc1ccc(C(=O)NC2CC(C)(C)Cc3c2cnn3-c2ccccc2C)o1 (stereo not drawn),0.707% (inactive),
CC(C)CC(NC(=O)C1CCCN1C(=O)[C@@H](C)NC(=O)OCc1ccccc1)C(=O)NCC(N)=O (stereo partly drawn) (Cbz-[dA][ξP][ξL]G-NH2),-8.88% (inactive),
CN1CCN(CCCCOc2cccc3ccccc23)CC1,4.45% (inactive),
Cc1nnnn1/C(=C\c1ccccc1)C(=O)OCC(=O)N1CC2(C)CC1CC(C)(C)C2 (stereo not drawn),,5.01 µM (active)
Cc1nn(Cc2ccccc2)c(C)c1NS(=O)(=O)c1ccccc1,23.2% (inactive),
O=C(COc1ccc(Cl)cc1)Nc1ccccc1CO,42.9% (inactive),
CCN1CCN(c2cc3nc(C)n(Cc4ccccc4)c(=O)c3cc2NC(=O)c2ccccc2F)CC1,,11.2 µM (active)
O=c1c(-c2ccccc2)coc2cc(O)ccc12,28.4% (inactive),
CC1CCC(NC(=O)CN(C)S(=O)(=O)c2ccc3c(c2)c(=O)n(C)c(=O)n3C)CC1 (stereo not drawn),-4.79% (inactive),
O=C(CCCN1C(=O)/C(=C/c2ccccc2)SC1=S)Nc1ccc(O)cc1,,3.98 µM (active)
